# The campaign covered roughly 310,000 compounds. About 14,000 (4.5%) showed an effect of 50% or more. Effects have a minus sign here. Many of the other results were omitted from the sample, so strong results are more common in it than they were.
# Biological target: human ether-à-go-go-related gene (hERG) potassium channel (human, UniProt Q12809)
# Assay: primary screen, population patch clamp on CHO cells stably expressing hERG; higher = less effect of the substance
# 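Note: peak tail current of the secondary pulse compared with the same well before compound.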
# Sequence of human ether-à-go-go-related gene (hERG) potassium channel (Q12809 whole entry, looked up): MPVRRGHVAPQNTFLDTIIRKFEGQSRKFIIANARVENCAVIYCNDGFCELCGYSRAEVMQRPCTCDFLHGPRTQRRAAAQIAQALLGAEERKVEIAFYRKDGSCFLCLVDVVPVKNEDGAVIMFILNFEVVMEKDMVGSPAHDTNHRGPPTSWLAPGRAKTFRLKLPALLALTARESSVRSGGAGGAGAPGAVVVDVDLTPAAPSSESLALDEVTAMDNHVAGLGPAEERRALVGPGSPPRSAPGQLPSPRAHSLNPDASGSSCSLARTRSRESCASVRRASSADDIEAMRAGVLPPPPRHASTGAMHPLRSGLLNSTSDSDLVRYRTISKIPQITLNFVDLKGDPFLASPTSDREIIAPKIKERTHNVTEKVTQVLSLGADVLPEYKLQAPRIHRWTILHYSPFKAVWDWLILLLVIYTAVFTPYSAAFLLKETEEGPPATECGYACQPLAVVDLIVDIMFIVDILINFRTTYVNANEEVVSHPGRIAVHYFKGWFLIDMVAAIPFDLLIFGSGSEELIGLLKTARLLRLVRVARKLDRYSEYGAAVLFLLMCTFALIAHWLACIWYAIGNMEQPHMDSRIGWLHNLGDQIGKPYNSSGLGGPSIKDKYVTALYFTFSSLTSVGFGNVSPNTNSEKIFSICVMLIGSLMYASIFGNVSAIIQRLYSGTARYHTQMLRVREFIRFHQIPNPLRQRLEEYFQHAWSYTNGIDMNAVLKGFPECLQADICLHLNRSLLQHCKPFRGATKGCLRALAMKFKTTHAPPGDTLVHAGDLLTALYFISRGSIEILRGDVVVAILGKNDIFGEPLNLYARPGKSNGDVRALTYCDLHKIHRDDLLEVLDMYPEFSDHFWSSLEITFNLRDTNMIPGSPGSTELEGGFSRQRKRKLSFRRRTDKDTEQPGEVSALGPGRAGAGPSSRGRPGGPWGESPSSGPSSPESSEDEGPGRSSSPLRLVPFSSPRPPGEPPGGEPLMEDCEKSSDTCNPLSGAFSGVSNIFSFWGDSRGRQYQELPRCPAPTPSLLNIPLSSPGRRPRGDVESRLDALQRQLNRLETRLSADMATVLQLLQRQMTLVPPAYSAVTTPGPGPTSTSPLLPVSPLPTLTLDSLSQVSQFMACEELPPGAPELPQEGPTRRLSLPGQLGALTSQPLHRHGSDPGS
row,Compound,"hERG current change (%, negative = inhibition) at 10uM [%]"
1,O=C(Nc1ccc(Cl)cc1F)c1cc(S(=O)(=O)N2CCCCC2)ccc1F,-0.146
2,Cc1cc(C)c(S(=O)(=O)NCCOc2ccccc2)c(C)c1-n1cnnn1,7.74
3,O=C(NC1CCCCCC1)C(=S)NCc1ccccc1,5.94
4,COc1cc(C2(O)CCCCC2C)cc(OC)c1OC (stereo not drawn),15.9
5,COCCN1CC(CNC(=O)c2cc(COc3ccc(C)c(C)c3)on2)CC1=O (stereo not drawn),-20.8
6,Cc1cc(OC(C)C(=O)NCCN2CCOCC2)c2c(C)c(C)c(=O)oc2c1 (stereo not drawn),9.89
7,O=C(c1ccccc1Cl)c1c(O)c2ccccc2oc1=O,-3.19
8,Cc1ccc(CN2C3=NCCCN3c3ccccc32)cc1.Cl,-61.2
9,CN1CCN(CCn2c(=S)[nH]c3ccccc3c2=O)CC1,6.07
10,O=C(Nc1ccc(F)cc1)C1CCCN(c2cnccn2)C1 (stereo not drawn),-11.9
11,O=C(CSc1ccc(-c2nc3ccccc3[nH]2)cn1)N1CCN(C(=O)c2ccco2)CC1,-68.4
12,O=C(c1ccco1)N1CCc2ccccc21,-3.68
13,Cc1cc(C)n(-c2nc(C(=O)O)cs2)n1,17.7
14,CCCCc1cc2ccccc2c(OCCN(C)C)n1.Cl,-61.9
15,COc1cc2cc(C(=O)N3CCOCC3)cc(-c3ccc(C)cc3)c2cc1OC,-8.61
16,COc1ccc(-n2nc(C(=O)NCC(=O)NCc3ccc(F)cc3)c3ccccc3c2=O)cc1,-12.1
17,CC1CCCC(NC(=S)Nc2cccc(S(=O)(=O)N(C)C)c2)C1C (stereo not drawn),13.7
18,COCCCC1CCN(Cc2nc(Cc3ccccc3Cl)no2)CC1,5.07
19,O=C(Nc1cccc2ncccc12)c1cccnc1,14.5
20,CCOC(=O)c1nc(NCc2cccc(OC)c2)c2ccccc2n1,-13.5
21,COc1ccc(NS(=O)(=O)c2cccc(C(=O)NNC(=O)NCCCl)c2)cc1,20.3
22,CN(C)S(=O)(=O)c1cccc(NC(=O)CNC2CCCCC2)c1.O=C(O)C(=O)O,5.24

row,Compound,"hERG current change (%, negative = inhibition) at 10uM [%]"
1,CCCSC1=C(C#N)C(c2cccs2)CC(=O)N1 (stereo not drawn),3.24
2,CCCCN(C)C(=O)c1nc2ccccn2c1CN1CCC[C@H]1CO,3.21
3,CC(C)Cn1c(N)c(C(=O)CSc2nc3ccccc3c(=O)n2CCCN2CCOCC2)c(=O)n(C)c1=O,-22.2
4,O=C(NC1CCN(Cc2ccccc2)CC1)c1cn(-c2ccccc2)nc1-c1cccnc1,-68
5,CC(=O)N1CCN(c2ccccc2NC(=O)COc2ccc(Cl)cc2Cl)CC1,-22.3
6,O=C1CCC(C(=O)N2CCCC2)CN1CCc1cccc(F)c1 (stereo not drawn),4.37
7,O=C(O)CCN=C1CCCc2ccccc2N1,7.26
8,COc1cccc(C(CC(=O)O)NS(=O)(=O)c2ccc3c(c2)N(C(C)=O)CC(C)O3)c1 (stereo not drawn),24.4
9,Cc1ccc2c(c1)N(CCC(=O)N1CCC3(CC1)OCCO3)C(=O)CO2,-16.8
10,Cc1oc(-c2cccc3ccccc23)nc1CN1CCN(c2ncnc3ccccc23)CC1,-11.9
11,CC(C)(C)N1CC(OC(N)=O)C1,21
12,Cc1c(Cl)cccc1NC(=S)N(CCN(C)C)C(C)c1ccco1 (stereo not drawn),-55.9
13,Cc1ccc(S(=O)(=O)NCCCn2ccnc2)cc1C(=O)NC(C)C,-1.56
14,Cc1ccc2nc(C)c(CN3CCN(c4ccc([N+](=O)[O-])cc4Cl)CC3)n2c1,-69.3
15,Cc1ccc(N2C(=O)CC(N3CCc4ccccc43)C2=O)cc1Cl (stereo not drawn),15.6
16,CN1CCN(C(=O)/C=C/c2cccc(Cl)c2)CC1,-6.45
17,CC1CCC(C(C)C)C(OC(=O)CSc2nnc(N)s2)C1 (stereo not drawn),3.01
18,COc1cccc(C(C(=O)NC2CCCC2)N(Cc2cccnc2)C(=O)Cc2cccs2)c1 (stereo not drawn),-5.67
19,Cc1ccc(Nc2ncc3c(n2)CC(C)CC3=O)c(C)c1 (stereo not drawn),0.876
20,COc1ccc(NC(=S)N2CCN(Cc3cccc(F)c3)CC2)c(OC)c1,-6.36
21,COc1ccc(CCNC(=O)C(=O)NCCCN2CCOCC2)cc1,7.99
22,CC(C)N(C1=CC(=O)OC12CCCCC2)C(C)C,-0.582

row,Compound,"hERG current change (%, negative = inhibition) at 10uM [%]"
1,COCC1CCCN(Cc2nc(Cc3ccccc3)no2)C1 (stereo not drawn),11.6
2,COc1ccc(NC(=O)COC(=O)C2CC2)c(OC)c1,-0.146
3,CC(C)C(NC(=O)CN(c1cccc(F)c1)S(C)(=O)=O)C(C)C,1.21
4,Cc1nn(C)c(Oc2cccc(Cl)c2)c1C(=O)Nc1ccc(F)cc1,-15.3
5,CCN(CC(=O)NC(C)C)C(=O)c1ccc(S(=O)(=O)N(C)c2ccccc2OC)cc1,-2.53
6,CC(=O)c1ccc2c(c1)OCCOCCOCCOCCO2,-49.3
7,Cc1ccc2c(c1)N(C(C)C(=O)NCCc1ccccc1)C(=O)CO2 (stereo not drawn),7.21
8,CCCC/C(O)=C1\C(=O)CC(C)(C)CC1=Nc1ccc(N)cc1,-11.4
9,CCN(Cc1ccncc1)C(=O)c1ccco1,-73.5
10,COc1ccc(CCN(Cc2cc3cccc(C)c3[nH]c2=O)C(=O)NC2CCCCC2)cc1OC,-25
11,CC(=O)Nc1ccc2c(c1)nc(CN1CCCC1)n2C,-7.28
12,COc1ccc(CN2CCN(Cc3ccc(C(F)(F)F)cc3)CC2)c(OC)c1.O=C(O)C(=O)O,-74.1
13,Cc1cccc(N2C(=O)CN(Cc3sccc3C)C2=S)c1,-7.83
14,CC(C)c1ccc(OCC(=O)N2CCN(C(=O)c3ccco3)CC2)cc1,-49.1
15,c1ccc(CNc2ncnc3sc4c(c23)CCC4)nc1,-19.8
16,CN1C(C(=O)NCc2ccco2)CC2Cn3c(nc4cc5ccccc5cc43)C21 (stereo not drawn),-38.6
17,O=c1c2c3c(sc2n2cnnc2n1CCc1ccccc1)CCCC3,-20.5
18,CS(=O)(=O)N(CC(=O)N1CCN(c2ccccc2)CC1)c1cccc(Br)c1,-19.2
19,CCN(CC)CCn1c(OC)cc(=O)[nH]c1=O,17.6
20,CCOC(=O)N1CCN(C(=O)c2cn(CC)c3ccc(S(=O)(=O)N(C)C4CCCCC4)cc3c2=O)CC1,-17.3
21,COc1ccc(S(=O)(=O)N2CCC3(CC2)CC(=O)c2ccccc2O3)cc1OC,11.6
22,CCOC(=O)N1CCC(N2C(=O)c3ccccc3C2Nc2ccc(C)cc2)CC1 (stereo not drawn),-32.8

row,Compound,"hERG current change (%, negative = inhibition) at 10uM [%]"
1,COc1ccc(C(CNC(=O)c2oc3ccc(Br)cc3c2C)N2CCCCC2)cc1 (stereo not drawn),-13.3
2,Cc1cc(C(=O)OCC(=O)c2ccc(Cl)c([N+](=O)[O-])c2)c2cccc(C)c2n1,6.36
3,COc1ccc2c(CC(=O)OCC(=O)Nc3ccccc3[N+](=O)[O-])coc2c1,19.4
4,CCc1ccc(CN(C)CC(O)COc2cccc3ccccc23)cc1 (stereo not drawn),-25.2
5,Cc1ccc(CN2CCN(Cc3nc4c(s3)CCCC4)CC2CCO)cc1 (stereo not drawn),-55.3
6,Cc1ccc(S(=O)(=O)N2CCN(C(=O)c3ccccn3)CC2)c(C)c1,20.1
7,C[n+]1ccc(C(=O)N/N=C/c2ccco2)cc1.[I-],26.7
8,Cc1sc2ncnc(NCc3cccs3)c2c1C,-61.7
9,Cn1c(=O)cc(SCC(=O)N2CCN(C(=O)c3ccco3)CC2)c2ccccc21,-27.4
10,O=C(CN(C(=O)c1csnn1)c1ccc(F)cc1)NCCc1ccccc1,7.95
11,CC1CN(c2nc3c(c(=O)n(Cc4ccc(Cl)cc4)c(=O)n3C)n2C)CC(C)O1 (stereo not drawn),-31.2
12,O=C1CC2(CCN(C(=O)COc3ccccc3)CC2)Oc2ccccc21,-67.4
13,COc1ccc(CC2(CO)CCN(Cc3cccn3-c3ccccn3)CC2)cc1,-75.4
14,CCOC(=O)c1ccc(NC(=O)NCCc2cnc[nH]2)cc1,4.44
15,O=C(c1ccc([N+](=O)[O-])cc1)N1CCSC1c1cccc(Cl)c1 (stereo not drawn),-69.3
16,CCN(CC)CCCN(Cc1cc2cc3c(cc2[nH]c1=O)OCO3)C(=S)NCc1ccco1,-38.2
17,O=C(NCCOc1ccccc1Cl)c1ncn[nH]1,-2.83
18,CC(O)c1ccc2c(c1)OCCOCCN(C)CCOCCO2 (stereo not drawn),-1.64
19,CCN1CCN(C2CCCCC2NS(=O)(=O)c2ccc(Cl)cc2)CC1 (stereo not drawn),-61.8
20,CCCNc1ncnc2sc(C)c(C)c12,-1.05
21,O=C(O)c1ccc2c(c1)C1C=CCC1C(c1cc3c(cc1Br)OCO3)N2 (stereo not drawn),21.2

# Source: article PMC4336329 (PLoS ONE, 2015)
